From PubChem BioAssay
Unmarked numbers belong to inactive results. For some assays here: Measured potencies and affinities stand elsewhere. The source made the active and inactive calls. Unless noted, no rule for the calls is given here.

How the values were obtained:
[1] = antimalarial activity against Dd2 strain (AID 2302;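 active = growth inhibition above 50% at the single 2 µM test dose, taken to imply half-maximal potency below 2 µM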;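 also: 0% = DMSO untreated growth and 100% = chloroquine plus artemisinin killed control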); details: P. falciparum Dd2 in RBCs, LDH growth readout, 72 h; at 2 µM; stronger effect = higher value
[2] = HepG2 cytotoxicity, primary screen, cytotoxicity control for P. falciparum antimalarial project, cell-based, ATP luminescence (AID 2303;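 active = inhibition above 50%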;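 also: 0% = DMSO wells and 100% = digitonin-killed cells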); details: HepG2 viability, 24-48 h, at 10 µM, stronger effect = higher value
[3] = biological target: L-lactate dehydrogenase (Plasmodium falciparum (isolate CDC / Honduras)) (UniProt Q27743); assay: PfLDH activity inhibition – cell lysate, 3D7 strain, counter-screen for P. falciparum growth inhibition project (AID 2304);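 also: 0% = vehicle and 100% = reference inhibitor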; details: P. falciparum 3D7 crude extract, LDH APAD/NBT absorbance; at 2 µM; stronger effect = higher value
[4] = inhibition of 3D7 malaria parasite growth – strain 3D7 (AID 2306);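 also: 0% = DMSO wells and 100% = chloroquine plus artemisinin control wells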; details: P. falciparum 3D7 erythrocytic growth, LDH absorbance, 72 h; at 2 µM; stronger effect = higher value
[5] = biological target: Calcium-dependent protein kinase 1 (Plasmodium falciparum (isolate 3D7)) (UniProt P62344); assay: PfCDPK1 kinase inhibitors, biochemical, TCAMS library (AID 1159585; cut-off not given, nearly all actives have IC50 up to about 0.98 µM;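 also: inhibitors leave more ATP so luminescence rises with inhibition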); details: recombinant PfCDPK1, Kinase-Glo ATP depletion luminescence
[6] = biological target: Plasmodium falciparum protein kinase 6 (PK6, PF3D7_1337100) (UniProt Q8IDW1); assay: PfPK6 kinase inhibitors, biochemical, TCAMS library (AID 1159586); details: recombinant PfPK6, Kinase-Glo ATP depletion luminescence
[7] = biological target: Protein kinase 7 (PK7), Plasmodium falciparum 3D7 (PF3D7_0213400) (UniProt Q7YTF7); assay: inhibition of Plasmodium PK7 catalytic activity – biochemical, TCAMS antimalarial set, Kinase-Glo luminescence (AID 1159587); details: recombinant PfPK7, Kinase-Glo ATP depletion luminescence
[8] = biological target: Calcium-dependent protein kinase 4 (Plasmodium falciparum (isolate 3D7)) (UniProt Q8IBS5); assay: PfCDPK4 kinase inhibitors, biochemical, TCAMS library (AID 1159588; cut-off not given, nearly all actives have IC50 up to about 0.91 µM); details: recombinant PfCDPK4, Kinase-Glo ATP depletion luminescence
Chain of Calcium-dependent protein kinase 4 (Plasmodium falciparum (isolate 3D7)) (Q8IBS5 whole entry, looked up): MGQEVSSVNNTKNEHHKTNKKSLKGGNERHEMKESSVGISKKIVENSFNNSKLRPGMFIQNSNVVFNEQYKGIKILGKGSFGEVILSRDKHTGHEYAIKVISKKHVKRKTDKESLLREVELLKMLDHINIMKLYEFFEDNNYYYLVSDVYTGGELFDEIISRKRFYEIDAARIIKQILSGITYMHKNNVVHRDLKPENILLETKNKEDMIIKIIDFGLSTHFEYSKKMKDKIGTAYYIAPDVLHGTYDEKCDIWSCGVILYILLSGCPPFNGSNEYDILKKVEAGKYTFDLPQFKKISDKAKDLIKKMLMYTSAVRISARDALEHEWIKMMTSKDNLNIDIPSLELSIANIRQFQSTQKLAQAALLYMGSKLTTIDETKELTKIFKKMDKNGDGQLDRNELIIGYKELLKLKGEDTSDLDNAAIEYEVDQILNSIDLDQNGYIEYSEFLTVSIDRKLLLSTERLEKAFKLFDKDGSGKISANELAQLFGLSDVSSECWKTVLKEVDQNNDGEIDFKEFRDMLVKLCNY

Chain of Protein kinase 7 (PK7), Plasmodium falciparum 3D7 (PF3D7_0213400) (Q7YTF7 1-343): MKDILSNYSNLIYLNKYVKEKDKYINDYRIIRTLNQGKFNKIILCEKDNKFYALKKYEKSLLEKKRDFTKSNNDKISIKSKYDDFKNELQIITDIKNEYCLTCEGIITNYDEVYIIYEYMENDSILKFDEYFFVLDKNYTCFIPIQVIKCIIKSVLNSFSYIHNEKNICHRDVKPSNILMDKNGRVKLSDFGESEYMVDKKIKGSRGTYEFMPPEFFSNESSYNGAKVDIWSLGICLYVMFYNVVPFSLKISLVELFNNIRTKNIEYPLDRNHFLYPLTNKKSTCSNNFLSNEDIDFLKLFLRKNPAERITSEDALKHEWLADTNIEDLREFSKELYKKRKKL
Chain of L-lactate dehydrogenase (Plasmodium falciparum (isolate CDC / Honduras)) (Q27743 whole entry, looked up): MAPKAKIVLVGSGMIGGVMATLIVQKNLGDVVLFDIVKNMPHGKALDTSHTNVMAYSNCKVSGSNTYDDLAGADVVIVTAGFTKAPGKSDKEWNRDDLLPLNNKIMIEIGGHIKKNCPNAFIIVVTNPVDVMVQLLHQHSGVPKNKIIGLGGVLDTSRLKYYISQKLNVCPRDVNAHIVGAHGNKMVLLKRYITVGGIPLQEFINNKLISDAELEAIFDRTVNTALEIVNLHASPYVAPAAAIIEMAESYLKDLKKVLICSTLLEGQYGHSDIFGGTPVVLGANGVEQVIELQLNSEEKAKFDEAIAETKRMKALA
Chain of Plasmodium falciparum protein kinase 6 (PK6, PF3D7_1337100) (Q8IDW1 1-305): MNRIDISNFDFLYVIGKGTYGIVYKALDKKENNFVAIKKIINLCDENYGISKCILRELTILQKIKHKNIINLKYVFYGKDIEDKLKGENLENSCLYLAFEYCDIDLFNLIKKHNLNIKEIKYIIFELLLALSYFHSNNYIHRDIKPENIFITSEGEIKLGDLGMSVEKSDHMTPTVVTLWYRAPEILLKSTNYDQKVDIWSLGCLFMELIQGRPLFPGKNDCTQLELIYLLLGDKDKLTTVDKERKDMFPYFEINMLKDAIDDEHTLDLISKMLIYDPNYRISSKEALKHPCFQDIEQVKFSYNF
Chain of Calcium-dependent protein kinase 1 (Plasmodium falciparum (isolate 3D7)) (P62344 whole entry, looked up): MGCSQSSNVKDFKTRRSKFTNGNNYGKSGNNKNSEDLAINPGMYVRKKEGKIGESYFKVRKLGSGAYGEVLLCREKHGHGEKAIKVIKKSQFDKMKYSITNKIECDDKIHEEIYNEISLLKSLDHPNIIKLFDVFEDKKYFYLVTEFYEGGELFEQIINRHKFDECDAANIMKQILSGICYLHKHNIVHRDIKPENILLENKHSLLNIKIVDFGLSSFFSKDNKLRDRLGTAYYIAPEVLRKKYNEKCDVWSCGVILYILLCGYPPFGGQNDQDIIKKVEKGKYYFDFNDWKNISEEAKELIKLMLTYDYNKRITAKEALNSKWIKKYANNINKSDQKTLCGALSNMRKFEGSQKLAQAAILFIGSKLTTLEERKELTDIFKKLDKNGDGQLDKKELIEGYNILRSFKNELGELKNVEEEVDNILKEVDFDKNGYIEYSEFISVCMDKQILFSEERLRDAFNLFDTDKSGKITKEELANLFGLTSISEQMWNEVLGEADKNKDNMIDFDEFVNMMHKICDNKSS

Row | Compound | growth inhibition [1] | inhibition [2] | inhibition [3] | growth inhibition [4] | outcome [5] | outcome [6] | outcome [7] | outcome [8]
1 | O=C(NCCN1CCCc2ccccc21)C1CCN(c2nc(-c3ccc(Cl)cc3)no2)CC1 | 62% (active) | 11% | -1% | 86% (active) | inactive | inactive | inactive | inactive
2 | COc1ccc2nccc(N3CCC(CCNCc4ccc5c(n4)NC(=O)CS5)CC3)c2c1 | 86% (active) | 55% (active) | -1% | 101% (active) | inactive | inactive | inactive | inactive
3 | O=C(CC1NC(=O)c2ccccc21)Nc1ccc(-c2ccc(-c3nc4ccc(C(F)(F)F)cc4[nH]3)cc2)cc1 (stereo not given) | 70% (active) | 39% | -2% | 87% (active) | inactive | inactive | inactive | inactive
4 | CCN(CCS(C)(=O)=O)Cc1ccc(-c2ccc3ncnc(Nc4ccc(OCc5cccc(F)c5)c(Cl)c4)c3c2)o1 | 63% (active) | 5% | -7% | 101% (active) | inactive | inactive | inactive | inactive
5 | Nc1ncc(-c2ccsc2)cc1-c1nc2ccccc2[nH]1 | 8% | 33% | -2% | 99% (active) | inactive | inactive | inactive | inactive
6 | CCc1c(CCNCCCCCCNCCc2ccc([N+](=O)[O-])cc2)ccc(OC)c1OC | 2% | 35% | 6% | 101% (active) | inactive | inactive | inactive | inactive
7 | CCNC(=O)Nc1cccc(-c2ccc(-c3nc4c(C)cccc4[nH]3)s2)c1 | 20% | 32% | -4% | 96% (active) | inactive | inactive | inactive | inactive
8 | O=C(NCC1CCN(Cc2ccc3c(c2)OCCO3)C1)c1cc(-c2cccc(C(F)(F)F)c2)cs1 (stereo not given) | 1% | 31% | 4% | 101% (active) | inactive | inactive | inactive | inactive
9 | CCc1nc(N)nc(N)c1-c1ccc(C(C)(C)C)cc1 | -5% | 27% | -7% | 94% (active) | inactive | inactive | inactive | inactive
10 | Cc1cc(-c2ccc3c(c2)CC[C@@H](N[C@@H](C)c2ccccc2)C3)cnc1N | 7% | 3% | -2% | 98% (active) | inactive | inactive | inactive | inactive
11 | Cc1cc(NCCc2ccccc2)nc(/N=C(\N)Nc2ccccc2Cl)n1 | 7% | 20% | -8% | 100% (active) | inactive | inactive | inactive | inactive
12 | CN1CCN(S(=O)(=O)c2ccc3nccc(Nc4ccc(Oc5ccccc5)cc4)c3c2)CC1 | 91% (active) | -9% | -3% | 98% (active) | inactive | inactive | inactive | inactive
13 | O=C(Cc1ccc(-n2cnnn2)cc1)N(Cc1cncn1Cc1cccc(C(F)(F)F)c1)CC1CC1 | -2% | -12% | 0% | 86% (active) | inactive | inactive | inactive | inactive
14 | O=C(NCc1ccc(Cl)cc1)c1ccc(CN2CCCN(Cc3cccc(O)c3)CC2)cc1 | 12% | 25% | -5% | 82% (active) | inactive | inactive | inactive | inactive
15 | O=C(N[C@@H](CC1CCCCC1)C(=O)NC1CCCCC1)c1ccc(O)c(-c2cccc(C(F)(F)F)c2)c1 | 95% (active) | -7% | -1% | 100% (active) | inactive | inactive | inactive | inactive
16 | Cc1ccc(CNC(=O)c2cc3c(=O)n4cccc(C)c4nc3n(CCN3CCOCC3)c2=N)cc1 | 21% | 31% | -6% | 97% (active) | inactive | inactive | inactive | inactive
17 | Cc1cc(NN=Cc2cccc([N+](=O)[O-])c2)c2ccccc2n1 | 98% (active) | -9% | 3% | 101% (active) | inactive | inactive | inactive | inactive
18 | COc1cc(Nc2ccnc3cc(-c4ccncc4)ccc23)cc(OC)c1OC | 39% | 9% | 0% | 89% (active) | inactive | inactive | inactive | inactive
19 | Fc1ccc(CN2CCN(c3ncnc4cc(-c5ccccc5)sc34)CC2)cc1 | 82% (active) | 7% | 4% | 82% (active) | inactive | inactive | inactive | inactive
20 | COc1ccc(N2CCN(c3nc(Nc4ccc(NC(C)=O)cc4)nc(N4CCCC4)n3)CC2)cc1 | 38% | -7% | -2% | 91% (active) | inactive | inactive | inactive | inactive

Row | Compound | growth inhibition [1] | inhibition [2] | inhibition [3] | growth inhibition [4] | outcome [5] | outcome [6] | outcome [7] | outcome [8]
21 | CN1CCN(CCCN(Cc2csc(-c3ccc(CNCc4ccccc4)cc3)n2)S(=O)(=O)c2ccccc2Cl)CC1 | 81% (active) | 13% | -5% | 93% (active) | inactive | inactive | inactive | inactive
22 | NCCCNc1ccnc2cc(Cl)ccc12 | 25% | 14% | 0% | 101% (active) | inactive | inactive | inactive | inactive
23 | COc1ccc(CN2CCN(CCCCNC(=O)c3ccc(NC(=O)c4ccc(Cl)cc4)cc3)CC2)c(OC)c1 | 0% | 25% | -6% | 94% (active) | inactive | inactive | inactive | inactive
24 | O=C(c1ccc([N+](=O)[O-])o1)N1CCN(c2ccccc2)CC1 | 72% (active) | 44% | 0% | 94% (active) | inactive | inactive | inactive | inactive
25 | COc1ccc2c(NN=CC=Cc3ccccc3)ccnc2c1 | 100% (active) | 9% | 4% | 100% (active) | inactive | inactive | inactive | inactive
26 | CCc1ccc(CN2CCC(C(=O)Nc3ccc(-c4nc5ccccc5[nH]4)cc3)CC2)o1 | 94% (active) | 29% | -4% | 99% (active) | inactive | inactive | inactive | inactive
27 | Cc1cccc(-c2ccc(CNC3CCN(CC4Cn5c(=O)ccc6ccc(F)c4c65)CC3)cn2)c1 (stereo not given) | 2% | -2% | -2% | 90% (active) | inactive | inactive | inactive | inactive
28 | COc1ccc2ccccc2c1C=NNc1cc(C)nc2c(C)cccc12 | 94% (active) | -3% | -4% | 102% (active) | inactive | inactive | inactive | inactive
29 | O=C(NC1CCN(Cc2ccccc2)CC1)c1ccc(-c2nc3cc4ccccc4cc3[nH]2)s1 | 25% | 13% | -1% | 99% (active) | inactive | inactive | inactive | inactive
30 | CCN(C)c1cc(C(=O)N[C@@H](Cc2ccccc2)[C@H](O)CNC(C)(C)c2cccc(OC)c2)cc(N2CCCC2=O)c1 | 81% (active) | -1% | 1% | 100% (active) | inactive | inactive | inactive | inactive
31 | Clc1ccc(-c2ccc(CNCCCN3CCCC3)cc2)cc1 | 21% | 47% | -5% | 91% (active) | inactive | inactive | inactive | inactive
32 | c1csc(-c2ccc3c(c2)CC(NCc2c[nH]c4cnccc24)C3)c1 (stereo not given) | 34% | 9% | -1% | 100% (active) | inactive | inactive | inactive | inactive
33 | Cc1cc(NN=Cc2cccc([N+](=O)[O-])c2)c2ccc(F)cc2n1 | 98% (active) | -18% | -8% | 101% (active) | inactive | inactive | inactive | inactive
34 | Cc1cc(NC2CCN(CC3CCCCC3)C2)nc(Nc2ccc(Br)cc2)n1 (stereo not given) | 83% (active) | 22% | -1% | 101% (active) | inactive | inactive | inactive | inactive
35 | O=C(CN1CCCCC1)Nc1ccc(Nc2nccc(NCC(O)c3ccccc3)n2)cc1 (stereo not given) | 95% (active) | 62% (active) | 3% | 101% (active) | inactive | inactive | inactive | inactive
36 | CCN(CC)CCCC(C)Nc1c2ccccc2nc2ccc3ccccc3c12 (stereo not given) | 89% (active) | 24% | 1% | 100% (active) | inactive | inactive | inactive | inactive
37 | N#CCCN1CCN(Cc2cccc(-c3ccc(-c4nc5ccc(C(F)(F)F)cc5[nH]4)cc3)c2)CC1 | 63% (active) | 23% | 4% | 101% (active) | inactive | inactive | inactive | inactive
38 | O=C(Nc1ccc(-c2ccccc2)cc1)Nc1cccc(Cn2nc(Cl)c(N3CCCNCC3)cc2=O)c1 | 37% | 13% | -2% | 101% (active) | inactive | inactive | inactive | inactive
39 | COc1cc(NC(=O)c2cccs2)c(C(=O)NCc2ccc(C)cc2)cc1OC | 88% (active) | 3% | -2% | 93% (active) | inactive | inactive | inactive | inactive
40 | CCCCCCN1CCC(NCc2cccc(C(F)(F)F)c2)CC1 | 82% (active) | 18% | -6% | 103% (active) | inactive | inactive | inactive | inactive
